High-throughput results (PubChem BioAssay)
The list is not random: actives were taken first. Their share in the collection is about 12%.
SARS PLpro yeast – qHTS of Yeast-based Assay for SARS-CoV PLP; S. cerevisiae expressing SARS-CoV PLpro, growth rescue; Potency, µM (titrated, usually from 32.9 µM), for the others: top-dose activity, positive = growth rescue, actives largely listed as activators; 0.19% of 330,000 active; calls by dose curve; further: 0% is about no effect; nearly all actives have a fitted effect of over 55% in size
Sm TGR inh – qHTS Assay for the Inhibitors of Schistosoma Mansoni Peroxiredoxins | Potency, µM (top dose mostly 114 µM), for inactives: at the top dose activity change, negative = inhibition, most hits filed as inhibitors | Schistosoma mansoni thioredoxin glutathione reductase (TGR), Q962Y6 | purified TGR, DTNB reduction, TNB absorbance 405 nm | 3% of 360,000 active; further: on the % scale 0 is the no-effect control and ±100 the full control effect; nearly all actives have a fitted effect of over 60% in size
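TGR 20 nM + NADPH 100 uM (dispensed conc.), cpd preinc 15 min RT; start with NADPH (500 uM addition) then DTNB (15 mM addition). Kinetic TNB absorbance, 405 nm filter. Four-parameter Hill fit across titration.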
Pf growth 96h – Primary qHTS for delayed death inhibitors of the malarial parasite plastid, 96 hour incubation; P. falciparum luciferase reporter growth, 96 h; Potency, µM (top dose mostly 28.7 µM), for the others: top-dose activity change, negative = inhibition, most hits filed as inhibitors; 6.9% of 320,000 active; further: on the % scale 0 is the no-effect control and ±100 the full control effect
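Cell-based qHTS: luciferase-tagged P. falciparum in erythrocytes (2% hematocrit, 0.05% parasitemia final) incubated with compounds for 96 hours, 37 C, 5% CO2; luciferase detection reagent then added and luminescence measured.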
Pf growth 48h – Primary qHTS for delayed death inhibitors of the malarial parasite plastid, 48 hour incubation; P. falciparum luciferase growth in erythrocytes, 48 h; Potency, µM (top dose mostly 28.7 µM), for the others: top-dose activity change, negative = inhibition, usual class: inhibitors; 5.9% of 310,000 active; AID 504832, 2011; further: on the % scale 0 is the no-effect control and ±100 the full control effect
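Luciferase-expressing P. falciparum in infected erythrocytes (2% hematocrit, 0.1% parasitemia final) in RPMI 1640/0.5% Albumax were exposed to compound for 48 hours at 37 C, 5% CO2; growth read as luminescence.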
Active calls of the source: *. Unless noted, the call rests on the fitted dose curve; in most records, active means well fitted curve in the direction sought with a large enough effect; inconclusive means small, poorly fitted or top-dose-only effect, or another doubt; inactive means no such curve, though single readings can be large; an effect the other way counts as inactive or inconclusive. Potency means the concentration at half of the fitted maximal effect.

CCOc1ccc(NC(=O)c2ccc(NC(=O)CCS(=O)(=O)c3cccs3)cc2)cc1 was read as Sm TGR inh -4%.
C[C@H]1c2cccc(O)c2C(=O)C2C(=O)C3(O)C(=O)C(C(N)=O)C(=O)[C@@H](N(C)C)[C@@H]3[C@@H](O)[C@@H]21 (stereo partly specified) was read as SARS PLpro yeast 13%.
CCCC(=O)c1cc(CP(=O)(OCC)OCC)oc1C was read as SARS PLpro yeast 0%, Sm TGR inh 28µM*, Pf growth 96h -8% and Pf growth 48h -30%.
COc1cc(OC)c(C(=O)/C=C/c2ccccc2)c(O)c1O was read as SARS PLpro yeast -7%, Sm TGR inh inconclusive, Pf growth 96h 12µM* and Pf growth 48h inconclusive.
For CSc1ccccc1C(=O)NCCc1ccc(S(=O)(=O)N2CCCCC2)cc1 the results were SARS PLpro yeast -1%, Sm TGR inh -4% and Pf growth 48h 5.2µM*.
Cc1ccccc1OCC(O)CNC1CCC(NCC(O)COc2ccccc2C)CC1 (stereo unspecified) was read as SARS PLpro yeast 1%, Sm TGR inh -32%, Pf growth 96h 3.7µM* and Pf growth 48h 0.93µM*.
`CCN(c1ccccc1)S(=O)(=O)c1cc(Br)cc2c1N(C(=O)C1CC1)CC2` gave Sm TGR inh -11%.
O=C1C(Oc2ccccc2)C(c2cccs2)N1Cc1ccc2c(c1)OCO2 (stereo unspecified) was read as SARS PLpro yeast 1%, Sm TGR inh 2%, Pf growth 96h inconclusive and Pf growth 48h inconclusive.
C#CCOCCOCCOCCNc1nc(N2CCN(C(=O)[C@H]([C@@H](C)CC)n3cc([C@@H](N)CO)nn3)CC2)nc(N2CCN(C(=O)[C@H](Cc3ccc(O)cc3)n3cc([C@@H](N)CC(C)C)nn3)CC2)n1 was read as SARS PLpro yeast -1%, Sm TGR inh 17%, Pf growth 96h 0% and Pf growth 48h inconclusive.
`O=C(N1CCCC1)C12CC3CC(CC(C3)C1)C2` gave SARS PLpro yeast inconclusive, Sm TGR inh -3%, Pf growth 96h -3% and Pf growth 48h 12µM*.
Screening COc1ccccc1NC(=O)Cn1cc(C#N)c2ccccc21 returned SARS PLpro yeast 7%, Sm TGR inh -12% and Pf growth 96h -100%.
`Fc1cccc(F)c1-n1c(CN2CCCCC2)csc1=S` gave SARS PLpro yeast -4%, Sm TGR inh -7%, Pf growth 96h 12µM* and Pf growth 48h inconclusive.
`O=C(N/N=C/c1c[nH]c2ccccc12)c1ccncc1` gave SARS PLpro yeast -7%, Sm TGR inh -1%, Pf growth 96h 12µM* and Pf growth 48h 12%.
COCCn1ccc2c(OCC(=O)Nc3cc(OC)ccc3OC)cccc2c1=O was read as SARS PLpro yeast 2%, Sm TGR inh -5%, Pf growth 96h inconclusive and Pf growth 48h 12µM*.
For Cc1cccc(NC(=O)CN(CC2CCCO2)C(=O)c2ccc(S(C)(=O)=O)cc2)c1C (stereo unspecified) the results were SARS PLpro yeast 1%, Sm TGR inh 6%, Pf growth 96h 86% and Pf growth 48h 56%.
Screening COc1cc(NC(=S)NCCc2ccccc2)c(OC)cc1NC(=O)C(C)C returned SARS PLpro yeast 0%, Sm TGR inh inconclusive, Pf growth 96h inconclusive and Pf growth 48h -16%.
Screening Cc1cc(C)n2nc(C(=O)N/N=C/c3ccccc3Cl)nc2n1 returned SARS PLpro yeast 0%, Sm TGR inh 0%, Pf growth 96h -20% and Pf growth 48h -5%.
For COc1ccccc1C(=O)NC(=S)Nc1cccnc1Cl the results were SARS PLpro yeast -23%, Sm TGR inh -1%, Pf growth 96h -17% and Pf growth 48h 244%.
Screening Cc1ccc(S(=O)(=O)N(C)CC(=O)N2CCN(Cc3ccccc3)CC2)cc1 returned Sm TGR inh -7%, Pf growth 96h -8% and Pf growth 48h -3%.
Screening Cc1ccc(N(CC(=O)N2CCCC2)S(C)(=O)=O)c(C)c1 returned SARS PLpro yeast -3%, Sm TGR inh -3%, Pf growth 96h 71% and Pf growth 48h 8%.
Screening CCN(CC)S(=O)(=O)c1cc(NC(=O)CSc2nc3c(cc2C#N)C(=O)CC(C)(C)C3)ccc1C returned SARS PLpro yeast 29%, Sm TGR inh -4%, Pf growth 96h 2.6µM* and Pf growth 48h 3.7µM*.
Screening C=CCOc1c(CNc2ncn[nH]2)cccc1OCC returned SARS PLpro yeast 1%, Sm TGR inh -29%, Pf growth 96h 9.3µM* and Pf growth 48h -24%.
Screening CC(Oc1ccccc1F)c1nnc(SCC(=O)N(c2ccccc2)C2CCS(=O)(=O)C2)o1 (stereo unspecified) returned SARS PLpro yeast 1%.
Screening CCCS(=O)(=O)c1nc(S(=O)(=O)c2ccc(C)cc2)c(N2CCN(CC)CC2)s1 returned SARS PLpro yeast 0%, Sm TGR inh 0%, Pf growth 96h 3% and Pf growth 48h -18%.
CCOC(=O)[C@@H]1[C@H]2COc3cc(OC)ccc3[C@H]2N2C(=O)N(c3ccc(C)cc3)C(=O)[C@@]12C was read as SARS PLpro yeast -9%, Sm TGR inh 9%, Pf growth 96h inconclusive and Pf growth 48h inconclusive.
Cc1ccc(/C=N/n2c(-c3ccccn3)n[nH]c2=S)o1 was read as SARS PLpro yeast 0%, Sm TGR inh 45µM*, Pf growth 96h 24% and Pf growth 48h 3%.
For COc1ccc(/C=N/Nc2ncnc3scc(-c4ccccc4)c23)cc1OC the results were SARS PLpro yeast -3%, Sm TGR inh -8% and Pf growth 96h 10µM*.
For CCCn1cc2c3c(cccc31)C1CC(C)CN(C)C1C2 (stereo unspecified) the results were SARS PLpro yeast 5%, Sm TGR inh -26%, Pf growth 96h 12µM* and Pf growth 48h inconclusive.
Cc1ccc(S(=O)(=O)Cn2nnnc2CN(Cc2ccco2)Cc2cccs2)cc1 was read as SARS PLpro yeast -27%, Sm TGR inh 45µM*, Pf growth 96h 18% and Pf growth 48h 10µM*.
`COc1cc(Br)c(C(C)NC(=O)c2cccc(Br)c2)cc1OC` (stereo unspecified) gave SARS PLpro yeast 1%, Sm TGR inh -32%, Pf growth 96h 1.7µM* and Pf growth 48h 1.9µM*.
Screening O=C1CN(C(=O)CSc2nc3ccccc3c(=O)n2Cc2ccc(F)cc2)c2ccccc2N1 returned SARS PLpro yeast 14%, Sm TGR inh 7%, Pf growth 96h 2.6µM* and Pf growth 48h 12µM*.
`O=c1cc(CN2CCN(C/C=C/c3ccccc3)CC2)c2cc(O)ccc2o1` gave SARS PLpro yeast -4%, Sm TGR inh 2%, Pf growth 96h 2.9µM* and Pf growth 48h 3.3µM*.
Screening COc1ccc2ccccc2c1C(=O)/C=C\c1ccoc1 returned Sm TGR inh 22µM*, Pf growth 96h inconclusive and Pf growth 48h -10%.
For O=C(COC(=O)c1ccc(O)cc1)Nc1ccc(S(=O)(=O)N2CCOCC2)cc1 the results were SARS PLpro yeast -3%.
